Measurements reported in PubChem BioAssay (EPA / NIEHS).
Calls of active or inactive are those of the source. Rule for the calls: active = hit-call score of the fitted dose curve at least 0.9, where 1 is the maximum; inactive = score below 0.9.

Assays:
Details in all cases: mRNA level, 48 h; actives raise or lower the signal
[1] = read-out: Potassium channel subfamily K member 1 (KCNK1), KCNK1 (gene 3775); experiment: LTEA_HepaRG_KCNK1: Life Technologies and Expression Analysis (LTEA) Assay for Potassium channel subfamily K member 1 (KCNK1) using HepaRG (AID 2283511)
Outline: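 Human HepaRG cultures receive test chemicals for 48 h in 0.5% DMSO, top concentration 100 uM with half-log dilutions. Induction or suppression of KCNK1 mRNA relative to DMSO is derived by bidirectional fitting of qRT-PCR data.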

[2] = read-out: Keratin 19 (KRT19), KRT19 (gene 3880); experiment: LTEA_HepaRG_KRT19: Life Technologies and Expression Analysis (LTEA) Assay for Keratin 19 (KRT19) using HepaRG (AID 2283512)
Outline: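 Differentiated HepaRG cells in serum-free induction medium, exposed 48 h in duplicate to 8 half-log concentrations up to 100 uM in 0.5% DMSO. KRT19 mRNA by qRT-PCR, normalized to ACTB, GAPDH, POLR2A; bidirectional fit vs DMSO.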

[3] = read-out: JUN Transcription Factor, JUN (gene 3725); experiment: LTEA_HepaRG_JUN: Life Technologies and Expression Analysis (LTEA) Assay for JUN Transcription Factor using HepaRG (AID 2283513)
Outline: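 HepaRG, 48 h exposure, 8-pt half-log series top 100 uM, 0.5% DMSO, duplicate. JUN mRNA by qRT-PCR (Fluidigm), housekeeping-normalized (ACTB/GAPDH/POLR2A); bidirectional curve fit vs DMSO baseline.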

[4] = read-out: Lipase C (LIPC), LIPC (gene 3990); experiment: LTEA_HepaRG_LIPC: Life Technologies and Expression Analysis (LTEA) Assay for Lipase C (LIPC) using HepaRG (AID 2283514)
Outline: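 In this multiplexed gene-expression screen, human HepaRG cultures received test chemicals for 48 h across eight concentrations with 100 uM highest, in duplicate. Values reflect LIPC mRNA induction or suppression versus DMSO vehicle, from normalized qRT-PCR.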

[5] = read-out: Lipoprotein lipase (LPL), LPL (gene 4023); experiment: LTEA_HepaRG_LPL: Life Technologies and Expression Analysis (LTEA) Assay for Lipoprotein lipase (LPL) using HepaRG (AID 2283515)
Outline: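 Concentration-response testing used half-log steps from 100 uM in 0.5% DMSO on human HepaRG cells, 48 h, duplicate wells. Phenobarbital 1 mM served as induction control; LPL mRNA was normalized to ACTB, GAPDH, POLR2A.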

[6] = read-out: MicroRNA 122 (MIR122), gene 406906; experiment: LTEA_HepaRG_MIR122: Life Technologies and Expression Analysis (LTEA) Assay for MicroRNA 122 (MIR122) using HepaRG (AID 2283516); note: the transcript read is the microRNA miR-122
Outline: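 qRT-PCR read-out (TaqMan, Fluidigm array), normalized to three housekeeping genes; HepaRG cells dosed 48 h at 8 concentrations up to 100 uM in 0.5% DMSO, duplicate; gain or loss fitted against DMSO baseline.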

[7] = read-out: matrix metalloproteinase-10 (MMP10), MMP10 (gene 4319); experiment: LTEA_HepaRG_MMP10: Life Technologies and Expression Analysis (LTEA) Assay for matrix metalloproteinase-10 (MMP10) using HepaRG (AID 2283517)
Outline: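 In differentiated HepaRG cultures kept in 0.5% DMSO, test chemicals act for 48 h over an eight-point range with a top dose of 100 uM. Expression is then quantified by TaqMan RT-PCR against ACTB, GAPDH and POLR2A.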

[8] = read-out: MYC, MYC (gene 4609); experiment: LTEA_HepaRG_MYC: Life Technologies and Expression Analysis (LTEA) Assay for MYC using HepaRG (AID 2283518)
Outline: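 Differentiated HepaRG cells exposed 48 h in serum-free induction medium to 8 concentrations (top 100 uM, half-log steps; 0.5% DMSO), duplicate. MYC mRNA measured by Fluidigm qRT-PCR, normalized to ACTB, GAPDH, POLR2A; bidirectional fit versus DMSO.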

[9] = read-out: Paternally Expressed 10 (PEG10), PEG10 (gene 23089); experiment: LTEA_HepaRG_PEG10: Life Technologies and Expression Analysis (LTEA) Assay for Paternally Expressed 10 (PEG10) using HepaRG (AID 2283520);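 for AC50: PEG10 transcript by qRT-PCR normalised to ACTB GAPDH and POLR2A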
Outline: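 qRT-PCR read-out: PEG10 mRNA normalised to three housekeeping genes, fitted bidirectionally against 0.5% DMSO vehicle. HepaRG cells received test chemicals for 48 h in serum-free induction medium, 8 points, top 100 uM, half-log steps.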

[10] = read-out: matrix metalloproteinase-3 (MMP3), MMP3 (gene 4314); experiment: LTEA_HepaRG_MMP3: Life Technologies and Expression Analysis (LTEA) Assay for matrix metalloproteinase-3 (MMP3) using HepaRG (AID 2283519)
Outline: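 Human liver HepaRG cultures received chemicals (top concentration 100 uM, 0.5% DMSO) for 48 h in duplicate. MMP3 mRNA induction or loss was then assessed via TaqMan qRT-PCR with housekeeping-gene normalisation.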

Structure (SMILES) | outcome [1] | AC50 [2] | outcome [3] | outcome [4] | AC50 [5] | outcome [6] | outcome [7] | outcome [8] | AC50 [9] | outcome [2] | outcome [5] | outcome [9] | outcome [10] | AC50 [10] | AC50 [3] | AC50 [4] | AC50 [6] | AC50 [8]
CSc1ccc(Oc2ccc(S(N)(=O)=O)cc2CN(C)C)cc1C | inactive | 50 µM (active) | inactive | inactive | 77 µM (active) | inactive | inactive | inactive | 72.7 µM (active) |  |  |  |  |  |  |  |  | 
O=C1c2c(O)cccc2Cc2cccc(O)c21 | inactive |  | inactive | inactive |  | inactive | inactive | inactive |  | inactive | inactive | inactive |  |  |  |  |  | 
O=C(O)c1cccnc1 | inactive |  | inactive | inactive |  | inactive | inactive | inactive |  | inactive | inactive | inactive | inactive |  |  |  |  | 
CCCCC(CC)CO (stereo not drawn) | inactive |  | inactive | inactive |  | inactive | inactive | inactive |  | inactive | inactive | inactive | inactive |  |  |  |  | 
C#CC(O)C(CC)CCCC (stereo not drawn) | inactive |  | inactive | inactive |  | inactive | inactive | inactive |  | inactive | inactive | inactive | inactive |  |  |  |  | 
OCC(CO)n1cnc(-c2ccc(F)cc2)c1-c1ccnc(Oc2ccccc2)n1 | inactive |  | inactive | inactive |  | inactive | inactive | inactive |  | inactive | inactive | inactive |  | 13.5 µM (active) |  |  |  | 
Oc1ccc(O)cc1 | inactive |  | inactive | inactive |  | inactive | inactive | inactive |  | inactive | inactive | inactive |  |  |  |  |  | 
COC(=O)CCC(=O)OC | inactive |  | inactive | inactive |  | inactive | inactive | inactive |  | inactive | inactive | inactive |  |  |  |  |  | 
NC1CCCCC1 | inactive |  | inactive | inactive |  | inactive | inactive | inactive |  | inactive | inactive | inactive |  |  |  |  |  | 
O=C1CCCCC1 | inactive |  | inactive | inactive |  | inactive | inactive | inactive |  | inactive | inactive | inactive | inactive |  |  |  |  | 
Cc1cn([C@H]2C=C[C@@H](CO)O2)c(=O)[nH]c1=O | inactive |  | inactive | inactive |  | inactive | inactive | inactive |  | inactive | inactive | inactive | inactive |  |  |  |  | 
COC(=O)CCCC(=O)OC | inactive |  | inactive | inactive |  | inactive | inactive | inactive |  | inactive | inactive | inactive | inactive |  |  |  |  | 
O=C(Oc1ccccc1)c1cccc(C(=O)Oc2ccccc2)c1 | inactive |  | inactive | inactive |  | inactive | inactive | inactive |  | inactive | inactive | inactive |  |  |  |  |  | 
O=[Si]=O | inactive |  | inactive | inactive |  | inactive | inactive | inactive |  | inactive | inactive | inactive |  |  |  |  |  | 
CC(C)(O)c1ccc(CNC(=O)c2cccnc2Oc2ccc(F)cc2)cc1 | inactive |  | inactive | inactive |  | inactive | inactive | inactive |  | inactive | inactive | inactive |  |  |  |  |  | 
CCCCOC(=O)CCCCC(=O)OCCCC | inactive |  | inactive | inactive |  | inactive | inactive | inactive |  | inactive | inactive | inactive | inactive |  |  |  |  | 
Cc1occc(=O)c1O | inactive |  | inactive | inactive |  | inactive |  | inactive |  | inactive | inactive | inactive |  |  |  |  |  | 
CCCCC(CC)COP(=O)(OCC(CC)CCCC)OCC(CC)CCCC (stereo not drawn) | inactive |  | inactive | inactive |  | inactive | inactive | inactive |  | inactive | inactive | inactive |  |  |  |  |  | 
Nc1nc(=S)c2[nH]cnc2[nH]1 |  |  |  |  | 19.1 µM (active) |  | inactive |  | 7.2 µM (active) | inactive |  |  |  |  | 7.57 µM (active) | 5.83 µM (active) | 11.9 µM (active) | 11.4 µM (active)
CC(C)c1cccc(C(C)C)c1NC(=O)NS(=O)(=O)c1cc(C(C)(C)O)co1 | inactive |  | inactive | inactive |  | inactive | inactive | inactive |  | inactive | inactive | inactive |  |  |  |  |  | 
CN(C)C(=O)NC1(c2ccccc2)CCN(CC[C@@]2(c3ccc(F)c(F)c3)CN(C(=O)c3ccccc3)CCO2)CC1 | inactive | 27 µM (active) | inactive |  | 31.8 µM (active) | inactive | inactive | inactive | 1.35 µM (active) |  |  |  |  |  |  | 47 µM (active) |  | 
NC=O | inactive |  | inactive | inactive |  | inactive | inactive | inactive |  | inactive | inactive | inactive |  |  |  |  |  | 
Oc1ccccc1O | inactive |  | inactive | inactive |  | inactive | inactive | inactive |  | inactive | inactive | inactive |  |  |  |  |  | 
